High-throughput results as filed in PubChem BioAssay.
Hits are enriched below; roughly 3.4% of the tested compounds scored in any of these assays.
AI-2 QS mod – modulates the Vibrio harveyi AI-2 quorum sensing system. hit rate 0.4% among 300,000. activity change, % at 7.5 µM. Vibrio harveyi JMH597 AI-2 luminescence/OD600 ratio, 9 h; hits give low values; strain lacks LuxN and CqsS sensors; 0 = neutral-control median; in the data active = activity change below about -75%, passing the limit was not always enough;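 also: luminescence divided by OD600 gain over 9 h not by final OD600 alone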
PG9 Ab binder – small molecules binding HIV-1 gp120 antibody PG9. inhibition, % at 6.7 µM. TR-FRET gp120-PG9 antibody binding. hit rate 0.43% among 360,000; in the data active = inhibition above about 8.5%
GAA850 FXN act – activators of GAA850 frataxin (FXN) promoter; activation, % at 6 µM; HEK293 lucGAA850 FXN promoter luciferase reporter, 24 h; percent of 10 µM SAHA response; hit rate 0.56% among 360,000;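 active = activation above the average of all compounds screened plus 3 SD, cutoff fixed separately per campaign, cut at about 7.5% in these data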
HSF1 inh – HSF1 inhibition. NIH3T3-HGL HSE-luciferase, MG132-induced, luminescence 8 h; hits give low values. activity change, negative = inhibition, % at 7.5 µM (by protocol). hit rate 0.77% among 300,000. AID 2098;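 active = more than half of replicate wells show activity change below -50%, luminescence cut by over half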;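 also: luciferase reports HSF-1 transcriptional activity via heat shock element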
SMARCA2 act – activators of SMARCA2 function; MG213 cells, MMTV-luciferase reporter, dexamethasone, overnight; activation, % at 9.1 µM; hit rate 1% among 370,000; AID 652017; in the data active = activation above about 7.8%
HSP90 refold inh – blocks HSP90-mediated luciferase refolding in reticulocyte lysate | Rabbit reticulocyte lysate, luciferase refolding luminescence, 3 h | inhibition, % at 5.6 µM | hit rate 0.91% among 290,000;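 active = inhibition above the screen-wide mean plus 3 SD, computed separately per campaign, cut at about 16% in these data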;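 also: inhibitors lower the luminescence because luciferase stays unfolded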
JMH597 growth rt – retest: blocks Vibrio harveyi JMH597 growth. shares compounds with AI-2 QS mod. OD600 absorbance, 9 h; lacks LuxN and CqsS sensors. growth inhibition, % at 7.5 µM. hit rate 1% among 750. AID 2726;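 active = every replicate shows growth inhibition above 50%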
BB721 lum counter – retest counter-screen: lowers luminescence of constitutive-QS Vibrio harveyi BB721 | shares compounds with AI-2 QS mod | 9 h | hit rate 95% among 750 | inhibition, % at 7.5 µM | AID 2727;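 active = inhibition above about 80% in every replicate, not just on average, limit read from the data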
BB721 growth – retest: inhibitors of Vibrio harveyi BB721 growth; growth inhibition, % at 7.5 µM; shares compounds with AI-2 QS mod; OD600 absorbance, 9 h; hit rate 3% among 750;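 active = every replicate shows growth inhibition above 50%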
JMH597 AI-2 mod – Vibrio harveyi AI-2 signaling luminescence modulation – JMH597 strain, confirmation; Vibrio harveyi JMH597 AI-2 quorum sensing luminescence, 9 h; luxN and CqsS knockout, AI-2 only; hit rate 97% among 750; shares compounds with AI-2 QS mod; inhibition, % at 7.5 µM; AID 2736;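 active = every replicate shows more than 75% inhibition of signal versus neutral control wells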
GAA30 counter – counter-screen for GAA850 frataxin promoter activators: GAA30 promoter activation; shares compounds with GAA850 FXN act; HEK293 lucGAA30 FXN promoter luciferase, 24 h; DMSO = 0%, 5 µM ipriflavone = 100%; activation, % at 6 µM; hit rate 66% among 1,900; AID 588350;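 active = mean activation above the mean of solvent-only control wells plus 3 SD, cut at about 22% in these data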;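 also: counterscreen of GAA850 promoter hits where activity marks nonselective or luminescence artifacts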
FXN GAA850 conf – GAA850 FXN promoter activation confirmation. shares compounds with GAA850 FXN act. HEK293 lucGAA850 FXN promoter luciferase reporter, 24 h; 100% = activation by SAHA. activation, % at 6 µM. hit rate 86% among 1,900. AID 588351;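 active = mean activation above a set limit taken from the primary screen, cut at about 8% in these data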
SMARCA2 act conf – confirmation of SMARCA2 (BRM) function activators. shares compounds with SMARCA2 act. hit rate 30% among 3,500. AID 652260. activation, % at 9.1 µM. MG213 cells, MMTV-luciferase with dexamethasone, luminescence, overnight; MG213 cells expressing E1A, Rb sequestered; DMSO wells 0%, reference activator 100%;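 active = activation above its plate's cutoff, the mean activation of tested wells plus 3 SD, cut at about 7.9% in these data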
GAL4-VP16 Luc – activates GAL4-VP16 luciferase, flagging SMARCA2 activator hits; AID 686939; HEK293 GAL4-VP16 pG5luc reporter, luciferase luminescence; scaled: DMSO wells 0%, SAHA wells 100%; shares compounds with SMARCA2 act; activation, % at 9.1 µM; hit rate 41% among 3,500;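 active = activation above the solvent-only control well mean plus 3 SD, averaged across control plates, cut at about 5.2% in these data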
A number is an active result; - = inactive; ? = inconclusive; . = not tested or not shown.

SMILES	AI-2 QS mod	PG9 Ab binder	GAA850 FXN act	HSF1 inh	SMARCA2 act	HSP90 refold inh	GAA30 counter	FXN GAA850 conf	others
O=C(/C=C/c1cccc(Cl)c1)NCc1ccccc1	-89	-	-	-	-	-	.	.	JMH597 growth rt=-;BB721 lum counter=96;BB721 growth=-;JMH597 AI-2 mod=97
COC(=O)c1cccc(-c2ccc(/C=N/N3C(=O)C4C5C=CC(C6CC56)C4C3=O)o2)c1 (stereo not drawn)	-	-	-	-	-	-	.	.
Cc1ccccc1CSc1nnc2ccc(-c3ccncc3)nn12	-	-	7.7	-	-	-	29.6	12.5
Nc1ccc(Nc2nc(-c3cc4ccccc4oc3=O)cs2)cc1	-	-	9.0	-	-	-	74	32
CCCS/C(N)=N/N=C/c1cc(C)ccc1O	-	-	8.6	-	-	-	102	33
Cc1cccc(-c2cccc3c4c([nH]c23)[C@@H]2C[C@H]3[C@@H](CN2CC4)[C@H](C)ON3C)c1	.	.	.	.	-	.	.	.
COC(=O)c1ccc(CSc2nc3ccccc3c(=O)n2-c2ccccc2)o1	-	-	16	-	-	-	-	12
COc1cc2nc(=S)n3[nH]c(CCn4nc(C)cc4C)nc3c2cc1OC	-	-	19	-	-	-	32	17
O=C(CNC(=O)c1ccco1)NCC(=O)OCc1ccc(Cl)cc1	.	-	-	-	-	-	.	.
Cc1ccc(S(=O)(=O)NCc2cn3c(C)csc3n2)cc1	-	-	-	.	-	-	.	.
COc1ccc(C2CC(c3ccc(OC)c(OC)c3)=NN2S(C)(=O)=O)cc1 (stereo not drawn)	-	-	8.2	-	-	-	105	40
COc1ccc(CCNC(=O)c2ccc(CSc3ccc(Cl)cc3)o2)cc1OC	.	-	.	.	-	.	.	.
CCOC(=O)CC[C@H]1CC[C@]2(CCCN(C(=O)c3ccccc3)C2)O1	.	.	.	.	-	.	.	.
CC1(c2ccccc2)NC(=O)N(CC(=O)NC(=O)NCc2ccco2)C1=O (stereo not drawn)	-82	-	-	-	-	-	.	.	JMH597 growth rt=-;BB721 lum counter=88;BB721 growth=-;JMH597 AI-2 mod=92
COC(=O)C[C@@H]1C[C@H]2c3cc(NC(=O)Nc4ccccc4F)ccc3O[C@H]2[C@@H](CO)O1	.	-	.	.	-	.	.	.
COc1ccc(NC(=O)c2sc(NC(=O)C3CC3)nc2C)cc1	-	-	-	-	-	-	.	.
COC(=O)[C@@]12CCCCC3=C1N(CCC3)C(=O)[C@H]2CC(=O)NCCC(C)C	.	.	.	.	-	.	.	.
Cc1ccccc1CCN(C(=O)c1csnn1)C(C(=O)NC1CCCC1)c1ccncc1 (stereo not drawn)	-	-	14	-	-	-	-	-
COc1ccc2c(c1)OC[C@H]1[C@H]2N2C(=O)CN(CCc3c[nH]c4ccccc34)C(=O)[C@@]2(C)[C@H]1c1ccccc1	.	-	7.8	.	-	.	22	18
COc1ccc(S(=O)(=O)Nc2ccc(Nc3ccccc3)cc2)cc1	-96.9	-	-	-	-	.	.	.	JMH597 growth rt=67.7;BB721 lum counter=99.7;BB721 growth=-;JMH597 AI-2 mod=99.8
Cc1nc(NC(=O)/C=C/c2ccc(F)cc2)sc1C(=O)N(C)C	-	-	-	-	-	-	.	.
Cc1cccc(NC(=O)CCOc2ccccc2)c1	-83.7	-	-	-	-	-	.	.	JMH597 growth rt=-;BB721 lum counter=91.3;BB721 growth=-;JMH597 AI-2 mod=94.4
CCCNC(=O)c1ccccc1NC(=O)c1ccccc1N(C)S(=O)(=O)c1ccc(C)cc1	-	-	8.1	-	-	-	-	11
COc1ccc(-n2c(SCC(=O)Nc3ccc4cn[nH]c4c3)nnc2-c2ccccc2)cc1	.	.	.	.	-	.	.	.
C[C@H]1COc2cc(Br)ccc2S(=O)(=O)N1Cc1cn(Cc2ccc(C(F)(F)F)cc2)nn1	.	.	.	.	-	.	.	.
SMILES	AI-2 QS mod	PG9 Ab binder	GAA850 FXN act	HSF1 inh	SMARCA2 act	HSP90 refold inh	GAA30 counter	FXN GAA850 conf	others
CCCCC(=O)NC(=S)Nc1ccc(S(=O)(=O)N2CCCC2)cc1	-84	-	-	-	-	-	.	.	JMH597 growth rt=-;BB721 lum counter=86;BB721 growth=-;JMH597 AI-2 mod=92
CC(C)CNC(=O)c1cc(-c2ccco2)on1	-	-	-	-	-	-	.	.
S=C(Nc1ccccn1)c1ccccn1	-	-	15	-	7.8	-	104	43
Cc1c(C(=O)NN2CCCCC2)nn(-c2ccc(Cl)cc2Cl)c1-c1ccc(Cl)cc1	.	.	.	.	-	.	.	.
O=C(Cc1ccsc1)Nc1ccc(S(=O)(=O)C(F)F)cc1	-87	-	-	-64	-	-	.	.	JMH597 growth rt=-;BB721 lum counter=97;BB721 growth=-;JMH597 AI-2 mod=100
CCC(C(=O)Nc1cnccn1)c1ccccc1 (stereo not drawn)	-	-	-	-	-	-	.	.
O=c1c2ccccc2cnn1Cc1ccc(Cl)c(Cl)c1	.	-	-	-	-	-	.	.
Cn1c(C(=O)NCCc2c[nH]c3ccccc23)cc2sccc21	?	-	-	-	-	-	.	.	JMH597 growth rt=-;BB721 lum counter=93;BB721 growth=-;JMH597 AI-2 mod=94
CCCOc1ccc(N2C(=O)CC(SCCN)C2=O)cc1 (stereo not drawn)	-87	-	-	-	10	-	.	.	JMH597 growth rt=-;BB721 lum counter=95;BB721 growth=-;JMH597 AI-2 mod=96;SMARCA2 act conf=7.9;GAL4-VP16 Luc=6.6
Cc1ccc(S(=O)(=O)/C=C2\OCc3ccccc32)cc1	.	-	.	.	-	.	.	.
COc1ccc(C(=O)N/N=C/c2ccc(OC)c(CN3CCCc4ccccc43)c2)cc1	-	-	9.3	-	-	-	-	-
O=C(c1ccc2c3n(nc2c1)-c1ccccc1CO3)N1CCOCC1	-	.	-	-	.	.	.	.
